High-throughput results as filed in PubChem.
MITF act = activators of MITF-driven TRPM1 promoter reporter, primary screen, cell-based, SK-MEL-5, luciferase, single point; activation, % at 12.5 µM; AID 588334, 2011; 300,000 tested, 0.75% active; SK-MEL-5 TRPM1-promoter luciferase, 24 h; % of positive control, neutral wells = 0;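 active means mean activation of at least 80% with every replicate also reaching 80%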;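 further: 0% = neutral control wells and 100% = parthenolide positive control wells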
HSF1 inh = HSF1 inhibitors in luciferase reporter cells, primary screen, cell-based, NIH3T3, luminescence | activity change, negative = inhibition, % at 7.5 µM (by protocol) | NIH3T3-HGL HSE-luciferase, MG132-induced, luminescence 8 h; hits give low values | 300,000 tested, 0.77% active;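 active means more than half of replicate wells show activity change below -50%, luminescence cut by over half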;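 further: luciferase reports HSF-1 transcriptional activity via heat shock element; 0% = median of DMSO wells and -100% = zero luminescence signal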
Wnt bcat act = Wnt/beta-catenin pathway activators, primary screen, cell-based, plate reader, single point. Wnt/beta-catenin reporter cell assay, activator. activation, % at 9.35 µM. AID 743398, 2014. 300,000 tested, 1.2% active; in the data active means activation above about 30%, passing the limit was not always enough;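 further: 0% = neutral control wells and 100% = positive control wells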
SMARCA2 act = SMARCA2 (BRM) function activators, primary screen, cell-based, luminescence, high throughput | MG213 cells, MMTV-luciferase reporter, dexamethasone, overnight | activation, % at 9.1 µM | 370,000 tested, 1% active | AID 652017, 2013; in the data active means activation above about 7.8%;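 further: 0% = vehicle wells and 100% = reference activator wells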
HSF-1 act = HSF-1 activators, primary screen, NIH3T3-HGL cells, MG132 stress, luminescence, single point | 300,000 tested, 1.7% active | NIH3T3-HGL HSF-1 luciferase reporter, 8 h; 100% = twice DMSO control signal | activation, % at 9 µM;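 active means mean replicate activation of at least 50% with a set share of replicates each reaching 50%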;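 further: 0% = median of the neutral control wells and 100% = twice that signal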
esBAF inh = Bmi1 luciferase reporter increase in mESCs, primary screen, esBAF inhibitor project, mouse ES cells, Bmi1 luciferase knock-in, single point | 350,000 tested, 2% active | 24 h; 100% = twice the neutral-well signal | reporter increase, % at 12.5 µM; in the data active means activation above about 40%;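 further: 0% = median of the plate's neutral control wells and 100% = double that signal; a rise in the Bmi1 reporter signal indicates esBAF inhibition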
Active calls of the source: *; ! = not active in a repeat. Only some compounds are listed: those with a hit (about 4.3% of all), similar ones and a draw of the others.

What do the screens show for `Cc1ccc(C)c(Nc2ncccc2C(=O)NCc2cccs2)c1`?
MITF act: 3; HSF1 inh: 24; Wnt bcat act: -4; SMARCA2 act: -2; HSF-1 act: 55*; esBAF inh: -4

What do the screens show for `COc1ccc(Nc2ncnc3sccc23)cc1`?
MITF act: 73; HSF1 inh: 15; Wnt bcat act: 9; SMARCA2 act: 7; HSF-1 act: 24; esBAF inh: 23

What do the screens show for `O=C(/C=C\c1ccco1)Nc1ccc(N2CCN(C(=O)c3ccccc3)CC2)cc1`?
MITF act: -12; HSF1 inh: 38; SMARCA2 act: -5; HSF-1 act: 66*

What do the screens show for `Cn1c(SCC(=O)N2c3ccccc3Sc3ccc(Cl)cc32)nnc1-c1ccco1`?
MITF act: -7; Wnt bcat act: -4; SMARCA2 act: -2; esBAF inh: 2

What do the screens show for `CC1(C)c2[nH]c3ccccc3c2C[C@H]2C(=O)N(CCCO)CC(=O)N21`?
MITF act: 1; HSF1 inh: -8; Wnt bcat act: 0; SMARCA2 act: -3; HSF-1 act: 6; esBAF inh: -10

What do the screens show for `O=C(CN1C(=O)c2ccccc2S1(=O)=O)c1ccccc1F`?
MITF act: -24; HSF1 inh: -52*; Wnt bcat act: 7; SMARCA2 act: 1; HSF-1 act: -61; esBAF inh: -73

How did Nc1ccccc1C(=O)/C=C/c1ccc2c(c1)OCO2 do in these assays?
MITF act: 85*; HSF1 inh: 19; Wnt bcat act: 35*; SMARCA2 act: 7; HSF-1 act: 23; esBAF inh: 73*

Results for CC(=O)N(C[C@H]1N[C@H](CO)[C@@H]1c1ccc(-c2cccnc2)cc1)C1CCCC1 ?
esBAF inh: -1

Results for C[C@H](CO)N1C[C@H](C)[C@@H](CN(C)S(=O)(=O)c2ccc(Cl)cc2)OCCCC[C@H](C)Oc2ccc(NC(=O)c3ccncc3)cc2C1=O ?
esBAF inh: 1

What do the screens show for `C[C@H](CO)N1C[C@H](C)[C@@H](CN(C)C(=O)Nc2ccc3c(c2)OCO3)Oc2ncc(C#CC3(O)CCCC3)cc2C1=O`?
esBAF inh: 60*

How did C[C@@H]1CN([C@@H](C)CO)C(=O)c2cc(NC(=O)Cc3ccccc3)ccc2O[C@@H](C)CCCCO[C@@H]1CN(C)S(=O)(=O)c1cn(C)cn1 do in these assays?
esBAF inh: -5

What do the screens show for `O=C(C[C@H]1C=C[C@H](NC(=O)C2CCC2)[C@@H](CO)O1)Nc1nccs1`?
esBAF inh: 0

What do the screens show for `O=C(CSc1c2c(nc3ccccc13)CCCC2)NCc1ccco1`?
MITF act: -11; HSF1 inh: 40; Wnt bcat act: -31; SMARCA2 act: 3; HSF-1 act: 86*

Results for Cc1nc(SCc2nc3ccc(Br)cc3[nH]2)c2oc3ccccc3c2n1 ?
MITF act: 15; Wnt bcat act: 0; SMARCA2 act: 0; esBAF inh: -4

What do the screens show for `CN(C)C(=O)c1cccc(-c2ccc3n(c2=O)C[C@@H]2N[C@H]3[C@H](C(=O)NC3CCC3)[C@H]2CO)c1`?
esBAF inh: 0

How did O=C(Nc1ccc(-c2cn3c(n2)SCC3)cc1)c1ccc2c(c1)OCO2 do in these assays?
MITF act: 18; HSF1 inh: -2; Wnt bcat act: 5; SMARCA2 act: 3; HSF-1 act: -3; esBAF inh: 34

What do the screens show for `O=c1cc(-c2ccccc2)oc2cccc(O)c12`?
MITF act: 21; Wnt bcat act: -1; SMARCA2 act: 0; esBAF inh: 45*

Results for Cc1ccc(C)c(NC(=O)c2cc(-c3cc(C)ccc3O)n[nH]2)c1 ?
MITF act: 117*; HSF1 inh: 48; Wnt bcat act: 26; SMARCA2 act: 2; HSF-1 act: 92*; esBAF inh: 50*

What do the screens show for `COC(=O)c1ccc2c(=O)n(Cc3ccc(C(=O)NCCCN4CCC(C)CC4)cc3)c(=S)[nH]c2c1`?
MITF act: 1; HSF1 inh: 12; Wnt bcat act: 3; SMARCA2 act: -1; HSF-1 act: -9

What do the screens show for `O=C(C[C@@H]1CC[C@@H]2[C@H](COC[C@H](O)CN2Cc2ccc(F)cc2)O1)N1CCc2ccccc2C1`?
esBAF inh: 18

What do the screens show for `O=C(COC(=O)COc1ccccc1)Nc1cccnc1Cl`?
MITF act: 9; Wnt bcat act: -1; SMARCA2 act: -3; esBAF inh: -6

Results for O=C(CCC1CCCCC1)Nc1ccccc1O ?
MITF act: 95*; HSF1 inh: 45; Wnt bcat act: 25; SMARCA2 act: 2; HSF-1 act: 59*; esBAF inh: 42*

How did CCOc1ccc2oc(C(=O)Nc3ccc(C)cn3)c(C)c2c1 do in these assays?
Wnt bcat act: 21; SMARCA2 act: 0; esBAF inh: 85*

What do the screens show for `O=c1c2ccccc2nnn1COc1cccc2ccccc12`?
MITF act: 17; HSF1 inh: 44; Wnt bcat act: 28; SMARCA2 act: 5; HSF-1 act: 22

How did CCCN(CC(=O)Nc1ccc(Cl)cc1Cl)C(=O)/C=C/c1ccco1 do in these assays?
MITF act: 16; HSF1 inh: 50; Wnt bcat act: 21; SMARCA2 act: 3; HSF-1 act: 64*

How did Cc1cc2oc(=O)cc(CN(C)Cc3cccc(F)c3)c2cc1Cl do in these assays?
MITF act: 17; HSF1 inh: -3; Wnt bcat act: 3; SMARCA2 act: 0; HSF-1 act: 39; esBAF inh: 15

What do the screens show for `N#CC1(C#N)COC23CCCCC2C1(C#N)C(=N)O3` (centres undefined)?
HSF1 inh: -70*; SMARCA2 act: -3; HSF-1 act: -76; esBAF inh: -1

How did O=C(COc1cc(O)c2c(=O)cc(-c3ccccc3)oc2c1)c1ccccc1 do in these assays?
MITF act: 25; SMARCA2 act: 2; esBAF inh: 27

How did COc1ccc(N2Cc3ccccc3C2=O)cc1 do in these assays?
MITF act: 11; HSF1 inh: 25; Wnt bcat act: 11; SMARCA2 act: 2; HSF-1 act: 54*; esBAF inh: -14

How did Cc1ccc(S(=O)(=O)NC(=NCc2ccccc2)c2ccc(F)cc2)cc1 do in these assays?
MITF act: 1; HSF1 inh: -77*; Wnt bcat act: -7; SMARCA2 act: 3; HSF-1 act: -82; esBAF inh: 9

How did CCOc1ccc(N/C=C/C(=O)c2ccc(OC)cc2)c([N+](=O)[O-])c1 do in these assays?
MITF act: 98*; HSF1 inh: 1; Wnt bcat act: 6; SMARCA2 act: 6; HSF-1 act: -12; esBAF inh: 73*
